Sfp inh: qHTS Assay for Inhibitors of Bacillus subtilis Sfp phosphopantetheinyl transferase (PPTase); 4'-phosphopantetheinyl transferase ffp (Bacillus subtilis), Q9F4F7; Biochemical Sfp PPTase activity, qHTS; Potency, µM, actives largely listed as inhibitors; 3.5% of 310,000 active; AID 1490, 2009;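 also: the enzyme is Sfp with the accession as filed and its product quenches rhodamine fluorescence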
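With Hepes-Na pH 7.6 buffer containing 10 mM MgCl2, Sfp (15 nM) modified BHQ-2-YbbR (12.5 uM) using rhodamine-CoA (5 uM). Two reads 30 minutes apart at 525/598 nm yielded each well's rate.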
JMJD2E inh: qHTS Assay for Inhibitors of Human Jumonji Domain Containing 2E (JMJD2E); Lysine-specific demethylase 4E (Homo sapiens), B2RXH2; JMJD2E catalytic domain, FDH-coupled NADH fluorescence (FDH is formaldehyde dehydrogenase); Potency, µM (highest dose often 57.1 µM), usual class: inhibitors; 1.6% of 230,000 active; active = well fitted inhibition curve with a large enough effect, not every such curve was filed as active; inconclusive = small, poorly fitted or top-dose-only effect, or another doubt; inactive = no such curve, though single readings can be large or run the other way; also: nearly all actives have a fitted effect of over 50% in size
Target sequence (B2RXH2 1-337 limits assumed): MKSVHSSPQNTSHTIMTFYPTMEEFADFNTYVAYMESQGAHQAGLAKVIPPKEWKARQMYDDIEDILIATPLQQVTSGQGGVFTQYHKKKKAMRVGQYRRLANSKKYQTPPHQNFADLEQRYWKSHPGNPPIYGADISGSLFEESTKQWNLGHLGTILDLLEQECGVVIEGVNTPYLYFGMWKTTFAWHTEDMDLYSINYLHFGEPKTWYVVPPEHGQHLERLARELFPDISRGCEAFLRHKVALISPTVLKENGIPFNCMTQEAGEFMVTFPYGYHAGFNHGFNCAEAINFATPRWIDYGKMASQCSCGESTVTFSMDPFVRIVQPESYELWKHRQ
NPSR antag: qHTS Assay for Antagonists of the Neuropeptide S Receptor: cAMP Signal Transduction; Potency, µM (top dose mostly 38.3 µM), actives largely listed as inhibitors; AID 1461, 2008; 1% of 220,000 active; CHO-NPSR cells, cAMP TR-FRET, antagonist mode; Q6W5P4; also: nearly all actives have a fitted effect of over 50% in size
GCN5L2 inh: qHTS Assay for Inhibitors of GCN5L2 | 0.21% of 390,000 active | Potency, µM (series often up to 58.9 µM), most hits filed as inhibitors | GCN5L2 HAT assay, ThioGlo1 CoA-SH fluorescence | Histone acetyltransferase KAT2A (Homo sapiens), Q92830 | AID 504327, 2011
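Titration-based screen in which CoA formation is detected via maleimide probe ThioGlo1 (50uM) turning fluorescent on thiol reaction; substrates H3(1-25) 75uM and acetyl-CoA 70uM, GCN5L2 20nM, 20 min incubation at room temperature.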
IMPase Li inh: qHTS Assay for Identifying the Cell-Membrane Permeable IMPase Inhibitors: Potentiation with Lithium. CHO-M1 cells, IP1 TR-FRET (IP-One), carbachol + lithium. Potency, µM (highest dose often 59.4 µM), usual class: inhibitors. 0.35% of 210,000 active;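 also: IP1 builds up when IMPase is blocked and the TR-FRET signal falls; nearly all actives have a fitted effect of over 50% in size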
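CHO-M1, 2000 cells/well, 16–30 h culture; cpd + low Li+, 30 min 37C; lysis with d2-IP1/Eu-anti-IP1 Ab, 10 min RT; TR-FRET 665/620 ratio and 620 channel; AC50 via Hill.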
Epigenetic derep: Quantitative High-Throughput Screen for Regulators of Epigenetic Control. murine LDR cells, GFP reporter derepression, 30 h. Potency, µM (top dose mostly 53.9 µM), hits mostly activators. 0.2% of 280,000 active; also: nearly all actives have a fitted effect of over 60% in size
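Murine LDR cells carrying a silenced, genomically integrated CMV-driven GFP reporter were exposed to compound for 30 hours at 37 C. After PBS washes, GFP-positive cells (20–120 um objects) were counted by laser-scanning microplate cytometry.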
Numbers stand for hits; - = inactive; ? = inconclusive; . = not tested or not shown; [ ] = remark or other dose. An excerpt weighted towards active compounds, which were near 3.6% of everything screened. Unless noted, calls follow the shape of the dose curve; as a rule, active = well fitted curve in the direction sought with a large enough effect; inconclusive = small, poorly fitted or top-dose-only effect, or another doubt; inactive = no such curve, though single readings can be large; an effect the other way counts as inactive or inconclusive.

SMILES	Sfp inh	JMJD2E inh	NPSR antag	GCN5L2 inh	IMPase Li inh	Epigenetic derep
O=C1N=c2ccccc2=C1c1sc(Nc2cccc(O)c2)nc1O	-	.	.	-	.	.
Cc1onc(-c2ccccc2)c1C(=O)Nc1nnc(COc2ccc(Cl)cc2)s1	7.1µM	?	-	?	-	-
O=C(N/N=C/C=C/c1ccccc1)c1cccnc1	-	-	-	-	.	-
Cc1ccc(NC(=O)Cn2sc3nc(C)cc(C)c3c2=O)c(Cl)c1	2.8µM	?	-	28µM	.	-
Cc1onc(-c2ccccc2Cl)c1C(N)=O	-	-	-	-	-	-
COc1ccccc1-n1c(-c2cn(C)nc2C)n[nH]c1=S	56µM	-	-	-	-	-
C#CCn1c(=NC(=O)c2ccc(S(=O)(=O)N3CCc4ccccc4C3)cc2)sc2cc(S(N)(=O)=O)ccc21	-	6.31µM	-	-	?	-
CN=c1scc(-c2ccccc2F)n1/N=C/c1ccc(O)c(O)c1O	3.2µM	10µM	-	?	-	-
O=C(O)CSc1ccc(N=C=S)cc1	.	.	.	.	-	.
NC(N)=NCCC[C@H](NC(=O)[C@H](Cc1ccccc1)NC(=O)[C@@H]1CCCN1C(=O)[C@H](CO)NC(=O)[C@H](Cc1ccccc1)NC(=O)CNC(=O)[C@@H]1CCCN1C(=O)[C@@H]1CCCN1C(=O)[C@@H](N)CCCN=C(N)N)C(=O)O	-	.	.	-	.	.
COc1ccc(C2NC(=O)C(C#N)=C(S)N2c2ccccc2)cc1OC (centres undefined)	20µM	-	-	-	-	-
CCN(CC)CCNC(=O)c1cc(-c2ccco2)nc2ccccc12	-	?	-	-	-	-
OC1(c2ccc(Cl)c(C(F)(F)F)c2)CCN(CCCC(c2ccc(F)cc2)c2ccc(F)cc2)CC1	?	.	.	-	.	.
C/C=C\C=C/C(=O)Nc1cccc(C2=NOC3(C2)C[C@@H](C(N)=O)N(C(=O)CCCCC)C3)c1 (some centres undefined)	25µM	-	-	-	.	-
CCN1C(C)=C(C(=O)OC)C(c2ccccc2)N2C(=O)[C@](O)(C(=O)OC)CC(C#N)=C12 (some centres undefined)	-	.	.	.	.	-[10.1 µM]
CC(C)=CCC/C(C)=C/CC/C(C)=C/CC/C(C)=C/CC1=C(C)C(=O)c2ccccc2C1=O	?	-	-	-	.	-
CCOC(=O)CNC(c1ccccc1)c1cc(Br)ccc1NC(=O)OCC (centres undefined)	-	-	?	-	-	-
Cc1cccc(NC(=O)c2sc3ncnc(N(C)C4CCCCC4)c3c2C)c1C	.	.	.	-	.	-
CCN1CCN(C(=S)c2ccc(-c3ccccc3)cc2)CC1	22µM	-	-	-	-	-
COC(=O)[C@@]1(Cc2ccc(OC)cc2)[C@H]2c3cc(C(=O)N(C)C)n(Cc4ccc(C)c(F)c4F)c3C[C@H]2CN1C(=O)c1ccccc1	-	-	.	.	-	-
O=C1C(=O)N(c2ccccc2)C(c2ccccc2[N+](=O)[O-])/C1=C(\O)c1ccccc1 (centres undefined)	13µM	-	-	-	-	-
COc1ccc(/C=N/NC(=O)c2nc(-c3ccccc3)n(-c3ccccc3)n2)c(O)c1	-	18µM	-	-	-	-
O=c1cc[nH]c(=S)[nH]1	45µM	-	.	-	-	-
CCC(C(=O)Nc1ccccc1OC)n1c(C(=O)OC)cc2sc(Cl)cc21 (centres undefined)	.	.	.	-	.	-
C=CCOc1ccc(/C=N/Nc2ccccn2)cc1OC	?	?	-	-	-	-
O=c1[nH]c2c(s1)C(c1ccc(O)cc1)C1C3CCC(C3)C1S2 (centres undefined)	50.1µM	-	10µM	-	-	-
Cc1ccc(NC(=O)C2CCCN(S(=O)(=O)c3ccc4[nH]c(=O)ccc4c3)C2)cc1Cl (centres undefined)	.	.	.	-	.	-
NC(=O)CCCCC(N)=O	.	.	.	.	-	.
COc1cc(OC)cc(-c2nnc3n2N=C(c2ccc(OC)cc2OC)CS3)c1	56.2µM	.	.	.	.	.
O=C(c1cc(Br)ccc1O)c1cc(Br)ccc1O	.	.	.	.	-	.

Screening data as filed in PubChem.
